PubChem BioAssay (NCATS)
Results filed as inconclusive are left out. Calls of active or inactive are those of the source. The call rests on the fitted dose curve; in most records, active means well fitted inhibition curve with a large enough effect; inconclusive means small, poorly fitted or top-dose-only effect; inactive means no such curve, though single readings can be large or run the other way.

biological target: Retinaldehyde dehydrogenase 3 (Homo sapiens) (UniProt P47895); experiment: qHTS for Inhibitors of the Aldehyde Dehydrogenase Family (ALDH1A3) Primary screen (AID 2061315); conditions: ALDH inhibition qHTS; series mostly up to 56 µM; activity change, negative = inhibition: at the top concentration;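 further: plate controls were DMSO vehicle for no effect and reference inhibitor for full effect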

Structure (SMILES)	activity change, negative = inhibition	Potency
Cc1ccsc1CN(C)c1ncnc2ccc(-c3ccc4c(c3)OCO4)cc12	0.0614% (inactive)	–
OCc1ccc(-c2ccc3ncnc(NCc4cccs4)c3c2)o1	4.65% (inactive)	–
CC(=O)Nc1sc2c(c1-c1cc3ccccc3s1)CCNC2	-10.2% (inactive)	–
COc1cc(-c2ccc3ncnc(NCc4cccs4)c3c2)cc(OC)c1OC	-5.35% (inactive)	–
CCn1cnc2c(Nc3ccc(Cc4cccnc4)cc3)nc(C#N)nc21	12.4% (inactive)	–
Cc1ccc(OCCn2c(CCNC(=O)c3ccc(C(C)(C)C)cc3)nc3ccccc32)cc1	6.53% (inactive)	–
Cc1ccnc(NC(=S)N2CCN(c3ccc(F)cc3)CC2)c1	-24.9% (inactive)	–
NC(=O)C1CCN(c2ncnc(-c3ccc4c(c3)OCCCO4)n2)CC1	-10.2% (inactive)	–
Cc1ccccc1NC(=O)CN1C(=O)N/C(=C\c2cn(-c3cccc(C(=O)O)c3)cn2)C1=O	21.8% (inactive)	–
Cc1cc(C)nc(NC(=S)N2CCN(c3ccc(Cl)nn3)CC2)c1	-10.3% (inactive)	–
CS(=O)(=O)c1ccc(C(=O)OCC(=O)N2CCN(C3CCCCC3)CC2)cc1[N+](=O)[O-]	6.18% (inactive)	–
COc1cc(F)c(S(=O)(=O)N2CCN(S(=O)(=O)c3cccs3)CC2)c(F)c1	-0.366% (inactive)	–
COCCNc1ccc(NC(=O)c2cccs2)cn1	-17% (inactive)	–
CC1=C(C(=O)Nc2ccon2)C(c2nn(C)cc2Cl)N=C(Nc2nc3ccccc3o2)N1 (stereo not given)	16% (inactive)	–
Cc1c(C(N)=O)[nH]c2c1C(=O)CC(c1ccco1)C2 (stereo not given)	-21.6% (inactive)	–
C[C@H](NC(c1ccc(F)cc1)c1ccc2cccnc2c1O)c1ccccc1 (stereo not given in full)	–	inactive
Fc1ccc(-c2ccc(CNc3nc(-c4ccccc4C(F)(F)F)nc4ccccc34)cc2)cc1	-13.3% (inactive)	–
O=c1c(Nc2ccc(F)c(C(F)(F)F)c2)c(Nc2nnc(-c3ccncc3)s2)c1=O	13% (inactive)	–
COc1ccnc(NCc2ccc(O)c3ncccc23)c1	-26.5% (inactive)	–
O=C(NC1CCCc2c1cnn2CCO)c1ccccn1 (stereo not given)	-11.1% (inactive)	–

Structure (SMILES)	activity change, negative = inhibition	Potency
Cc1ccc(NS(=O)(=O)c2ccc(-c3ccccc3)cc2)cc1C	7.57% (inactive)	–
CN1CCN(c2cccc(Nc3nn4c(=O)c5ccc(C(F)(F)F)cc5nc4s3)c2)CC1	5.49% (inactive)	–
Cc1ccc(NS(=O)(=O)c2cc3c(cc2-c2ccccc2)NC(=O)CO3)cc1C	3.45% (inactive)	–
Cc1cccc(CNc2ccnc(-c3ccc4ccccc4c3)n2)c1	-2.85% (inactive)	–
CC(Nc1ncnc2ccc(-c3ccc4c(c3)OCO4)cc12)c1ccco1 (stereo not given)	0.0591% (inactive)	–
COc1ccccc1NS(=O)(=O)c1cc(NC(=O)c2ccccc2)ccc1N1CCCC1	4.02% (inactive)	–
O=C(CSc1nnc(-c2cccc([S+](=O)([O-])N3CCCC3)c2)n1-c1ccccc1)Nc1ccc(Br)cc1	12.1% (inactive)	–
CCOC(=O)c1[nH]c2c(c1C)CCC(c1ccco1)C2 (stereo not given)	-8.34% (inactive)	–
Cc1ccc2nc3sc(C(=O)Nc4ccc(F)cc4)cc3cc2c1	-5.8% (inactive)	–
Cc1ccc(CNc2ncnc3cc(-c4ccc5c(c4)OCO5)ccc23)o1	1.77% (inactive)	–
O=c1c(Nc2ccc(Br)c(Br)c2)c(Nc2nnc(-c3ccncc3)s2)c1=O	8.23% (inactive)	–
c1csc(CNc2ncnc3cc(-c4ccc5c(c4)OCO5)ccc23)c1	0.238% (inactive)	–
Cc1ccc(N[S+](=O)([O-])c2cc3c(cc2CCc2ccccc2)NC(=O)CO3)cc1C	0.861% (inactive)	–
Cc1cc(C)n2ncc(C(=O)Nc3ccccc3)c2n1	14.3% (inactive)	–
O=c1c2ccccc2nc2sc(NCc3ccc([S+](=O)([O-])c4ccccc4)cc3)nn12	-0.662% (inactive)	–
Cc1cc(C=CC#N)cc(C)c1Nc1nc(Nc2ccc3scnc3c2)c2[nH]cnc2n1	-3.98% (inactive)	–
O=S(=O)(Nc1nccs1)c1ccc(NCc2cccc(Br)c2O)cc1	12.9% (inactive)	–
Cc1ccc(CNc2ncnc3ccc(-c4ccc5c(c4)OCO5)cc23)s1	2.82% (inactive)	–
N#Cc1c(-c2ccc(-c3ccccc3)cc2)no[n+]1[O-]	-7.19% (inactive)	–
CCCC(C)NC(=O)Cn1nc(-c2ccc(C)cc2)ccc1=O (stereo not given)	-5.13% (inactive)	–
